The source of these data is PubChem BioAssay (NCATS).

Molecules are shown by their SMILES. A number with no mark means an inactive call. Records with an inconclusive call do not appear. Calls of active or inactive are those of the source. Unless noted, the call rests on the fitted dose curve; in most records, active means well fitted curve in either direction with a large enough effect (not every such curve was filed as active); inconclusive means small, poorly fitted or top-dose-only effect, or another doubt; inactive means flat fitted curve, though single readings scatter.

The target in experiment [1] is Lysosomal acid glucosylceramidase (Homo sapiens) (UniProt P04062). Description: Glucocerebrosidase-p2 (AID 348; in the data active means potency below about 10 µM; further: potency means the concentration at half of the fitted maximal effect). The note with it: purified GBA, blue fluorogenic substrate, 40 min. Summed up:
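Normal human glucocerebrosidase (0.2 nM) with blue fluorogenic substrate (80 uM final) in citrate/phosphate pH 5.9 with 10mM sodium taurocholate, 0.01% tween-20; 40 min RT, NaOH/glycine stop; fluorescence Ex 365/Em 440; AC50 from a titration from 0.6 nM upwards.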

Experiment [2] can be described thus: AP1 Signaling Pathway (AID 357).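 Further: ME-180 reporter cells stimulated with EGF at its EC50 level; on the % scale 0 is the no-effect control and ±100 the full control effect.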 The settings on record: ME-180 AP-1-bla reporter, EGF-induced, beta-lactamase ratio, 5 h; at 7.69 µM (top of the series) unless noted. Summed up:
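Cells are seeded overnight, exposed to compound titrations and an EC50 level of EGF for 5 hours at 37 °C, then loaded with CCF4 dye for 2.5 hours. Beta-lactamase activity under the AP-1 element is read as a blue/green ratio.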

Experiment [3] has as its target Cytochrome P450 1A2 (Homo sapiens) (UniProt P05177). Nature of the experiment: p450-cyp1a2 (AID 410; calls by dose curve; further: potency means the concentration at half of the fitted maximal effect;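 on activity change, negative = inhibition: -100% = full effect of reference inhibitor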). The settings on record: recombinant CYP1A2, luciferin-ME demethylation, luminescence; series mostly up to 57 µM. Summed up: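 Luminescent demethylation readout: Luciferin-ME (100uM, equal to Km) turned over by 20nM CYP1A2 for 60 min at room temperature after NADPH regeneration addition, following 10 min compound preincubation. Normalization used 57 uM furafylline as full inhibition.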

Experiment [4] can be described thus: NFAT Signaling Pathway (AID 444).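 Further: carbachol stimulus at about its EC50 of 1 µM final; on the % scale 0 is the no-effect control and ±100 the full control effect.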 The settings on record: Jurkat NFAT-bla M1, carbachol, beta-lactamase ratio, 5 h; at 7.69 µM (top of the series) unless noted. Summed up: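 Jurkat cells carrying an NFAT-driven β-lactamase reporter and co-transfected muscarinic M1 receptor were treated with compound plus carbachol (1 uM final, an EC50 level) for 5 h at 37 °C. CCF4 loading followed for 1 h at RT; 460/530 nm ratio gave %activity.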

Experiment [5] is described as follows: Stat Signaling Pathway (AID 446).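 Further: ME-180 cervical cancer cells given 40 pM IL-6 alongside compound; SIE-controlled beta-lactamase reporter measured as 460/530 nm FRET emission ratio; on the % scale 0 is the no-effect control and ±100 the full control effect.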 The settings on record: ME-180 SIE beta-lactamase reporter, IL-6 stimulated, 5 h; at 7.69 µM (top of the series) unless noted. Summed up: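 Emission at 460 and 530 nm (excitation 405 nm) reports SIE-controlled beta-lactamase in ME-180 cells. Cells received compound with 40 pM IL-6 for 5 hrs at 37 C; data scaled between 300 pM IL-6 and 125 nM JAK-inhibitor controls.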

Experiment [6] addresses Glucocorticoid receptor (Homo sapiens) (UniProt P04150). Nature of the experiment: GR-EFC Redistribution (AID 451; calls by dose curve; further: potency means the concentration at half of the fitted maximal effect). The note with it: CHO-K1 GR-EFC translocation, beta-gal luminescence, 2 h. Summed up: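 CHO-K1 cells stably expressing nuclear-localized β-gal enzyme acceptor and GR fused C-terminally to the enzyme donor fragment; ligand-driven nuclear translocation restores β-gal by complementation. Compounds titrated up to 46 uM final, 2 h at 37 °C; luminescence read.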

The target in experiment [7] is Mitogen-activated protein kinase 10 (Mus musculus) (UniProt Q61831). Nature of the experiment: JNK3 AlphaScreen Assay (AID 530).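 Further: kinase came from lysate of stimulated human HepG2 cells; on the % scale 0 is the no-effect control and ±100 the full control effect.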 The note with it: JNK3 lysate, c-Jun phosphorylation; series mostly up to 57.1 µM. Summed up: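 Phosphorylation of biotinylated GST-cJun(1-79) at Ser73 is measured by AlphaScreen proximity luminescence. Enzyme is JNK3 in HepG2 lysates activated with interleukin-1beta and tumor necrosis factor alpha; ATP is 10 uM final.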
For orientation: In Alpha technology, singlet oxygen from a donor bead excites a nearby acceptor bead.

The target in experiment [8] is 3',5'-cyclic-AMP phosphodiesterase 4B (Homo sapiens) (UniProt Q07343). Description: qHTS Assay for Inhibitors of PDE-IV (AID 607; active means well fitted activation curve with a large enough effect in the main read-out, with a control signal flat, not every such curve was filed as active; further: % of control where 0% means no effect). The settings on record: HEK293 ACTOne CNG channel cells, membrane potential fluorescence; series mostly up to 22.9 µM. Summed up:
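The readout is membrane depolarisation from a cAMP-sensing CNG channel, detected with a potential dye at ex 535/em 590. Cells were HEK293-derived (endogenous PDE-IV) at 1000 cells/well, titrated up to 22.9 uM final.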
(In general: qHTS replaces the single test concentration by a dilution series.)

Experiment [9] concerns the target Cytochrome P450 3A4 (Homo sapiens) (UniProt P08684). Nature of the experiment: qHTS Assay for Activators of Cytochrome P450 3A4 (AID 885; active means well fitted curve in the direction sought with a large enough effect; an effect the other way counts as inactive or inconclusive; further: nearly all actives have a fitted effect of over 65% in size). The settings on record: recombinant CYP3A4, Luciferin-PPXE luminescence, 60 min; series mostly up to 57.1 µM. Summed up:
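Activators are scored by enhanced luminescence from CYP3A4 conversion of luciferin-PPXE (25uM, equal to KM) to luciferin, after 60 min at RT with an NADPH-regenerating system.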

Experiment [10] can be described thus: Primary qHTS for small molecule stabilizers of the endoplasmic reticulum resident proteome: Secreted ER Calcium Modulated Protein (SERCaMP) assay (AID 1508630; active means well fitted curve in the direction sought with a large enough effect; an effect the other way counts as inactive or inconclusive; further: on the % scale 0 is the no-effect control and ±100 the full control effect). The note with it: SH-SY5Y GLuc-SERCaMP (Gaussia luciferase released on ER calcium loss) secretion, thapsigargin, luminescence; series mostly up to 38.4 µM. Summed up: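 The SH-SY5Y reporter protocol was run at 3 concentrations up to 38.3 uM (primary) or 11 concentrations (follow-up): 16 h compound, 100 nM thapsigargin for 4 h, then extracellular luciferase luminescence.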

Experiment [11] has as its target Glucocorticoid receptor (Homo sapiens) (UniProt P04150). Description: GR-GFP Redistribution (AID 450;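 active means compounds whose dose series gives a full or clear partial fitted curve of increased nuclear translocation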; further: potency means the concentration at half of the fitted maximal effect). The note with it: U2OS GR-GFP nuclear translocation, laser cytometry, 2 h.
For experiment [12], the target named is Cytochrome P450 2C19 (Homo sapiens) (UniProt P33261). Description: qHTS Assay for Inhibitors and Substrates of Cytochrome P450 2C19 (AID 899; active means well fitted curve in the direction sought with a large enough effect; an effect the other way counts as inactive or inconclusive; further: nearly all actives have a fitted effect of over 60% in size; further: potency means the concentration at half of the fitted maximal effect). The note with it: recombinant CYP2C19, luciferin-H EGE luminescence; series mostly up to 57.1 µM. Summed up:
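NADPH-dependent conversion of Luciferin-H EGE (10uM, at KM) by 5nM enzyme in 50mM KPO4, 60 min at 37C following 10 min compound preincubation. Stopped with luciferin detection buffer; luminescence read after 20 min.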

The target in experiment [13] is Cytochrome P450 3A4 (Homo sapiens) (UniProt P08684). Description: qHTS Assay for Inhibitors and Substrates of Cytochrome P450 3A4 (AID 884; active means well fitted curve in the direction sought with a large enough effect; an effect the other way counts as inactive or inconclusive; further: potency means the concentration at half of the fitted maximal effect; nearly all actives have a fitted effect of over 50% in size). The note with it: recombinant CYP3A4, Luciferin-PPXE luminescence; series mostly up to 57.1 µM. Summed up: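 Luminescent readout of luciferin produced by CYP3A4 (20 nM) dealkylation of Luciferin-PPXE, 25 uM (its KM). NADPH-driven reaction ran 60 min at RT after 10 min compound preincubation; data scaled to 57 uM ketoconazole as 100% inhibition.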
Cytochrome P450 3A4 (Homo sapiens), sequence (P08684 whole entry, looked up): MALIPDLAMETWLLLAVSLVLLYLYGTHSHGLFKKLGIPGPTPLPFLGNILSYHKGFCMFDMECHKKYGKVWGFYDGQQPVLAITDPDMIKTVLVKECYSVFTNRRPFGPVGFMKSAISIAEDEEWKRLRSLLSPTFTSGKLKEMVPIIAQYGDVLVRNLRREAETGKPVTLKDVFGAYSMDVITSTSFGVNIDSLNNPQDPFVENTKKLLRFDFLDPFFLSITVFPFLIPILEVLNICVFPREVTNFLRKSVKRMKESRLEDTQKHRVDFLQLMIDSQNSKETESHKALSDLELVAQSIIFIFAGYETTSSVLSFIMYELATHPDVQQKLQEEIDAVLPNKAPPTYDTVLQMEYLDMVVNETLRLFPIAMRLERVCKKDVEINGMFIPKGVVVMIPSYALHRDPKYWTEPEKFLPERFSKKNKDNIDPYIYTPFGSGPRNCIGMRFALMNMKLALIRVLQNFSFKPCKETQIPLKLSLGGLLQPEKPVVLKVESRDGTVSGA

Experiment [14] concerns the target Ubiquitin carboxyl-terminal hydrolase 1 (Homo sapiens) (UniProt O94782). Nature of the experiment: Inhibitors of USP1/UAF1: Pilot qHTS (AID 504865; active means well fitted curve in the direction sought with a large enough effect; an effect the other way counts as inactive or inconclusive;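 further: rhodamine fluorescence freed from ubiquitin-rhodamine substrate followed over time; top concentration of the series differs between compounds; on the % scale 0 is the no-effect control and ±100 the full control effect; nearly all actives have a fitted effect of over 35% in size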). The settings on record: purified USP1/UAF1, Ub-rhodamine cleavage fluorescence; series mostly up to 54.9 µM. Summed up: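 USP1/UAF1 complex at 1 nM preincubated 15 min at room temperature with compound, then Ub-Rho substrate added at 150 nM final. Fluorescence (480/540 nm) read kinetically in 50 mM HEPES pH 7.8, 0.5 mM EDTA, 1 mM TCEP, 0.1 mg/ml BSA, 0.01% Tween-20.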

The nature of experiment [15]: qHTS Assay for Identification of Small Molecule Agonists for Hypoxia Response Element Signaling Pathway (AID 914; active means well fitted activation curve with a large enough effect in the signal ratio, with a control signal flat, not every such curve was filed as active; the % refers to the signal ratio; further: potency means the concentration at half of the fitted maximal effect). The settings on record: ME-180 (cervical carcinoma) HRE-bla reporter, beta-lactamase ratio, CoCl2, 17 h; activation: active compounds read high. Summed up: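 Positive modulation of EC50 CoCl2-induced hypoxia response element signaling is measured in ME-180 cells with a beta-lactamase reporter. Compounds are titrated, incubation runs 17 hours, and %Activity derives from the blue/green ratio.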

3',5'-cyclic-AMP phosphodiesterase 4B (Homo sapiens), sequence (Q07343 whole entry, looked up): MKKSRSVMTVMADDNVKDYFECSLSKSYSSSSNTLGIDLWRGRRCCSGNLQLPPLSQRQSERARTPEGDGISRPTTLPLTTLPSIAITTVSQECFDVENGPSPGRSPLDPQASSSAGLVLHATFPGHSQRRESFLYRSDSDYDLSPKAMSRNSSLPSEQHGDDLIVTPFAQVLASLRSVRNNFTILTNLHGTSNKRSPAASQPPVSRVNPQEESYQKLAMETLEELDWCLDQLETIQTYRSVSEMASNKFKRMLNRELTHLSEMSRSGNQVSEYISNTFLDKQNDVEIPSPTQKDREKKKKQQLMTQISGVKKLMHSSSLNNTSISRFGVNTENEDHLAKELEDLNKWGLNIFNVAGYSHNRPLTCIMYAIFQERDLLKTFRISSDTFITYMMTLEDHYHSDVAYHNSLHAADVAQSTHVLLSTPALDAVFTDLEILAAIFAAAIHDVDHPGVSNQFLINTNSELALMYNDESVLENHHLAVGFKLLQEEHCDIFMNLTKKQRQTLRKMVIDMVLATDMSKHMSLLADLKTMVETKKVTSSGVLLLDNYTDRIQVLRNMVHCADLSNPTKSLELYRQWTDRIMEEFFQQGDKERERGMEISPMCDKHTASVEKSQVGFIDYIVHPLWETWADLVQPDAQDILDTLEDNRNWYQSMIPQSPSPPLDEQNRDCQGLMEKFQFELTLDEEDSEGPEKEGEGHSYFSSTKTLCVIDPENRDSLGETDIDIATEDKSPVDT
Glucocorticoid receptor (Homo sapiens), sequence (P04150 whole entry, looked up, the tested form may be a part): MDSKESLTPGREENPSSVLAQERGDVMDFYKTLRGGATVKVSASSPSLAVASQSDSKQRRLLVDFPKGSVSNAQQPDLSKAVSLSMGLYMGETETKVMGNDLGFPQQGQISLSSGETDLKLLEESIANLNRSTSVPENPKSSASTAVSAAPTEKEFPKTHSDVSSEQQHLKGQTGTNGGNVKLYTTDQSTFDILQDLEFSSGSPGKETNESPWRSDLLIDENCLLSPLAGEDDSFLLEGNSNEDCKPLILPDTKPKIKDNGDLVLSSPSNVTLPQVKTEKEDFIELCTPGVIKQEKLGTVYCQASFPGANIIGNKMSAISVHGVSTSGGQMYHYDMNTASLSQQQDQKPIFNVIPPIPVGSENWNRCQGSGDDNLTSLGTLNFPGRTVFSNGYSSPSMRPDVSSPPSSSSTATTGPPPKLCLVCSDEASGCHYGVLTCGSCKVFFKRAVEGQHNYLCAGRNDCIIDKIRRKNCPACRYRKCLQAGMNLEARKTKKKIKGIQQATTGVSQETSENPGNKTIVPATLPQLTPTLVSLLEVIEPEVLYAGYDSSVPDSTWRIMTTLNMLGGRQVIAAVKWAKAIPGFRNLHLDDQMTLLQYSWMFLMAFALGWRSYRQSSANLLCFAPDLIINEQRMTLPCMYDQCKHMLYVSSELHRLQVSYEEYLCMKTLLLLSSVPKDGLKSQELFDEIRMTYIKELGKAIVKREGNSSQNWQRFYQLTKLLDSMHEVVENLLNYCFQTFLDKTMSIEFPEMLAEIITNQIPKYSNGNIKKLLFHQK
Lysosomal acid glucosylceramidase (Homo sapiens), sequence (P04062 whole entry, looked up): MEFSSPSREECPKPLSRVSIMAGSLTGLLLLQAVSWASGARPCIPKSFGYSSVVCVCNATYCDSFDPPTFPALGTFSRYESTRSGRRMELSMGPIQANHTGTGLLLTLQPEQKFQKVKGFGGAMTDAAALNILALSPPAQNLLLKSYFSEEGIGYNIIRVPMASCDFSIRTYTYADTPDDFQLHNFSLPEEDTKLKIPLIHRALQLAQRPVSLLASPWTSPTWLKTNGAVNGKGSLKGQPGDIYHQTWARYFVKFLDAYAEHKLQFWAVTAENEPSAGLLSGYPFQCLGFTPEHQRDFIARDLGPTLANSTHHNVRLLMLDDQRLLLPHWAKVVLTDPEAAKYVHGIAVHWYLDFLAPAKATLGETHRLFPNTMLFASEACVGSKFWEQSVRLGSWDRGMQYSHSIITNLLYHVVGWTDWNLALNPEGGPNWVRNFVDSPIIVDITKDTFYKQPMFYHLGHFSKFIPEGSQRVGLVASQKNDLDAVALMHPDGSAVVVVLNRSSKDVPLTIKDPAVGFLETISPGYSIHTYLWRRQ
Cytochrome P450 1A2 (Homo sapiens), sequence (P05177 whole entry, looked up): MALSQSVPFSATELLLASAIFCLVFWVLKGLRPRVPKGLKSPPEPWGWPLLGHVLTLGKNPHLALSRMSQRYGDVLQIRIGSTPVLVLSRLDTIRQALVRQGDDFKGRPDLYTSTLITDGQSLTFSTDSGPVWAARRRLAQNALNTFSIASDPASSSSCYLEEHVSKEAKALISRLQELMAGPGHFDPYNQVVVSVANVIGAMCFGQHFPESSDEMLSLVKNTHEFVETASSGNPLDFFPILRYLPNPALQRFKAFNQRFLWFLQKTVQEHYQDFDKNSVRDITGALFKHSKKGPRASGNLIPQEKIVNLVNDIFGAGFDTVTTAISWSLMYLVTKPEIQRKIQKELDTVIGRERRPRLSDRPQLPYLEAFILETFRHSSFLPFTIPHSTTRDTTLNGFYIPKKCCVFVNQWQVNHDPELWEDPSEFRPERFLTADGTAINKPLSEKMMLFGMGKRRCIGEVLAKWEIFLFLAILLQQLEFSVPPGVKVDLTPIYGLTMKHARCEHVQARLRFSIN
Cytochrome P450 2C19 (Homo sapiens), sequence (P33261 whole entry, looked up): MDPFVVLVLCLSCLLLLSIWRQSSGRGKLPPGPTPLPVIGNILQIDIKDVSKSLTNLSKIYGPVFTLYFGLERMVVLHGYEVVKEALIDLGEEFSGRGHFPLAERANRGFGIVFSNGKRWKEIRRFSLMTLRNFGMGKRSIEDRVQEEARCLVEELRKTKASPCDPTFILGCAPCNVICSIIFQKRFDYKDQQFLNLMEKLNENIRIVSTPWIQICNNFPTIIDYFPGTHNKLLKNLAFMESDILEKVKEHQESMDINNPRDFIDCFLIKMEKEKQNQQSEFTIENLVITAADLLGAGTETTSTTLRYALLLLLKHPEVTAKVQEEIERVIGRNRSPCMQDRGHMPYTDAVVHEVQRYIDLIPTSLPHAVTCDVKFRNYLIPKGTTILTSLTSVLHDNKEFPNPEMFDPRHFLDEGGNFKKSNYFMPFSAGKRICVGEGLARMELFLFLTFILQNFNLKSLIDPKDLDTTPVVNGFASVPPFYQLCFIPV
Ubiquitin carboxyl-terminal hydrolase 1 (Homo sapiens), sequence (O94782 whole entry, looked up): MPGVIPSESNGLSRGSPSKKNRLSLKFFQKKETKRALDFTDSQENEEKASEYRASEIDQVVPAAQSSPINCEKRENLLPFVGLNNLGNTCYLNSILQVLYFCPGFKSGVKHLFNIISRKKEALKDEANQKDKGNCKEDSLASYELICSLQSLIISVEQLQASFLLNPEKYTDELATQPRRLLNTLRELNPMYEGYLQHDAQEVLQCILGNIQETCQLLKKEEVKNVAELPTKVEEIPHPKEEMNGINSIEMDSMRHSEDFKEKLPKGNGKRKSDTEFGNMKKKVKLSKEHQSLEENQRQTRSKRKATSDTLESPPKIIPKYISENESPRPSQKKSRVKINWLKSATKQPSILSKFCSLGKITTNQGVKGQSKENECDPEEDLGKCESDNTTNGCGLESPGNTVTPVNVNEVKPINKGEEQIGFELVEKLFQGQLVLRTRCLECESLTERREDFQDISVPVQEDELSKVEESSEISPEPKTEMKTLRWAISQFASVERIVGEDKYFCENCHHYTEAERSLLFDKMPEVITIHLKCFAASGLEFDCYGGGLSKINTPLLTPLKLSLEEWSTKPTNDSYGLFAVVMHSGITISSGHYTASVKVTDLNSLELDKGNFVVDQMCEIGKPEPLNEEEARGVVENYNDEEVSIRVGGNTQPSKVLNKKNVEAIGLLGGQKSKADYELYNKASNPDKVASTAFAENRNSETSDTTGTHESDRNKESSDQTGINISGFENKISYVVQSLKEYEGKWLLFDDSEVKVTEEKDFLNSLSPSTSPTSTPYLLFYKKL

For the compound `O=C(c1cc(C(F)(F)F)cc(C(F)(F)F)c1)N1CCC2(CC1)CN(Cc1ccncc1)C2`, the Potency in experiment [1] was greater than 11.4 µM; in [3], 20 µM (active); in experiment [6], greater than 46 µM. Besides, the results for the activity change, negative = inhibition in [2] and in [4] were -12.2% and -6.5%, respectively. The activity, negative = inhibition in [5] was 5.6%. In addition, the Potency entry in experiment [7], in experiment [8] and in [9] was “inactive” in each case. For the same compound, the outcome in experiment [10] was inactive.

As for `CN1CCN(c2ncc3nc(-c4ccc(Cl)cc4)c(=O)n(CCC#N)c3n2)CC1`, the Potency was greater than 11.4 µM in experiment [1], 15.8 µM (active) in experiment [3], greater than 9.22 µM in experiment [11] and greater than 46 µM in [6]. In addition, the values for the activity change, negative = inhibition in experiment [2] and in [4] were 130% [activator] (active) and 214% [activator] (active), respectively. The Potency result in experiment [7], in [8] and in experiment [12] was “inactive” each time. Further, in experiment [10], the outcome was inactive.

Take `COc1cccc(-c2cncnc2NCc2cccs2)c1`: the Potency in [1] is greater than 11.4 µM; in experiment [3] it was 1.26 µM (active); in experiment [11] it was greater than 46 µM; in experiment [6] it was greater than 46 µM; in experiment [13], 1.58 µM (active); in experiment [12] it was 0.631 µM (active). Besides, the activity change, negative = inhibition in experiment [2] was -25%. The activity, negative = inhibition in experiment [5] is -6.14%. Also, the Potency result in experiment [7], in experiment [9] and in experiment [14] was “inactive” in each case. Further, in experiment [10], the outcome was inactive.

As for `Cn1cccc1C(=O)N1CCC2(CCCN(c3ccc(-c4ccccc4)cc3)C2)CC1`, the Potency is greater than 11.4 µM in experiment [1], 15.8 µM (active) in [3] and greater than 46 µM in [6]. Further, the activity change, negative = inhibition in [2] is 15.7%; in experiment [4], -14.9%. Further, the activity, negative = inhibition in experiment [5] was 3.39%. Besides, the Potency entry in [8] was “inactive”. In experiment [10], the outcome was inactive.

On to `CC(=O)N1CCC2(CCCN(c3cccc(-c4ccccc4)c3)C2)CC1`, for which the Potency was greater than 11.4 µM in [1], 5.01 µM (active) in [3] and greater than 46 µM in [6]. Also, the activity change, negative = inhibition was -12.3% in [2] and -0.641% in [4]. For the same compound, the activity, negative = inhibition in experiment [5] is -8.45%. In addition, the Potency entry in [7], in [8] and in experiment [9] was “inactive” in each case. For the same compound, the result in experiment [10] was inactive.

`Cc1noc(C)c1C(=O)N1CCC[C@@]2(CCN(Cc3nccs3)C2)C1`: the Potency in experiment [1] was greater than 11.4 µM; in [6], greater than 46 µM. The activity change, negative = inhibition is -0.7% in experiment [2] and 9.88% in experiment [4]. Moreover, the Potency result in [3], in [7], in experiment [8] and in [9] was “inactive” in each case. In addition, in experiment [5], the activity, negative = inhibition is -7.79%. The outcome in [10] was inactive.

As for `Cn1cc(-c2nc3cnc(Oc4ccccc4)nc3n(CCC#N)c2=O)c2ccccc21`, the Potency in experiment [1] was greater than 11.4 µM; in experiment [3] it was 3.16 µM (active); in experiment [11], greater than 9.22 µM; in experiment [6] it was greater than 46 µM; in experiment [15] it was 3.16 µM (active). Besides, the results for the activity change, negative = inhibition in [2] and in [4] were 5.74% and 7.14%, respectively. Moreover, the Potency result in experiment [7], in [8] and in experiment [9] was “inactive” in each case. Further, the outcome in experiment [10] was inactive.

In the case of `O=C(Nc1cccc(F)c1)N1CCCC2(CCN(C(=O)c3cnccn3)CC2)C1`, the Potency in experiment [1] is greater than 11.4 µM; in experiment [6], greater than 46 µM. The activity change, negative = inhibition in [2] was -5.64%; in [4], -3.4%. For the same compound, the Potency entry in [3], in experiment [7] and in experiment [9] was “inactive” each time. Further, the activity, negative = inhibition in [5] was -5.83%. Also, the outcome in experiment [10] was inactive.
